Screening results: PubChem, Broad Institute
PD-1 reverse act = reversal of PD-1 mediated T-cell inhibition. 29,000 tested, under 10 active. activation, % (concentration not given with the values). primary human CD4 T cells, PD-L1 beads, CellTiter-Glo 96 h; call rule not given here
U2OS ROS induce = raises reactive oxygen species in U2OS cancer cells; U2OS ROS induction, H2DCF-DA fluorescence; ROS induction (% of piperlongumine), % at 10 µM; 46,000 tested, 2% active; AID 624156; in the data active = ROS induction above about 79%, passing the limit was not always enough
NOMO-1 viab = STK33 inhibitor candidate reducing NOMO-1 cell viability; 37,000 tested, 7.5% active; NOMO-1 AML viability, CellTiter-Glo luminescence, 72 h; inhibition, % (test concentration not listed); in the data active = inhibition above about 80%
Large screens that a line does not name were inactive. Many of the other results were omitted from the sample, so hits are more common in it than they were.

CN1Cc2c(ccc3c2OCO3)[C@@H]2[C@H]1c1cc3c(cc1C[C@@H]2O)OCO3	NOMO-1 viab 138
CC(=O)Oc1ccc(/C=C/c2cc(OC(C)=O)cc(OC(C)=O)c2)cc1	NOMO-1 viab 88 (no result: PD-1 reverse act)
CC(C)[C@]12O[C@H]1[C@@H]1O[C@]13[C@]1(O[C@H]1C[C@H]1C4=C(CC[C@@]13C)C(=O)OC4)[C@@H]2O	NOMO-1 viab 114 (no result: PD-1 reverse act)
CCC(C)[C@H]1C(=O)O[C@H](C(C)C)C(=O)N(C)[C@@H](C(C)CC)C(=O)O[C@H](C(C)C)C(=O)N(C)[C@@H](C(C)CC)C(=O)O[C@H](C(C)C)C(=O)N1C (stereo not given in full)	NOMO-1 viab 119
CCOC(=O)CN1C(=O)C2(C(C(=O)OCC)=C(N)OC3=C2C(=O)CC(C)(C)C3)c2ccccc21 (stereo not given)	none
C[C@H]1CN([C@@H](C)CO)C(=O)CCCn2cc(nn2)CO[C@H]1CN(C)C(=O)Oc1cccc2ccccc12	none (no result: PD-1 reverse act, NOMO-1 viab)
N#CC(O[C@@H]1O[C@H](CO)[C@@H](O)[C@H](O)[C@H]1O)c1ccccc1 (stereo not given in full)	none
CCOC(=O)c1cc(C(C)(C)C)nc(OC(=O)N(C)C)c1C#N	NOMO-1 viab 101
CCC(C)[C@H]1C(=O)O[C@H](C(C)C)C(=O)N(C)[C@@H](C(C)C)C(=O)O[C@H](C(C)C)C(=O)N(C)[C@@H](C(C)C)C(=O)O[C@H](C(C)C)C(=O)N1C (stereo not given in full)	none (no result: PD-1 reverse act, NOMO-1 viab)
C=C1[C@]23C(=O)O[C@@H](C)[C@]2(O)C(=O)O[C@@]1(C)[C@H](OC(C)=O)C1=C(C)[C@@]2(C=CC(=O)OC2(C)C)CCC13C (stereo not given in full)	none
CC(C(=O)Nc1ccc(Cl)cc1C(=O)c1ccccc1)N1C(=O)C2C3C=CC(C3)C2C1=O (stereo not given)	none
c1ccc2c(CNCCc3c[nH]c4ccccc34)cccc2c1	NOMO-1 viab 106
C/C=C(\C)[C@H](O)[C@H](C)/C=C(C)/C=C/C/C(C)=C/Cc1[nH]c(OC)c(OC)c(=O)c1C	NOMO-1 viab 99
COc1ccc(CCNCc2cc(Cl)cc(Cl)c2OC)cc1OC	none
COc1cc2c(cc1O)CCNC2C (stereo not given)	none (no result: PD-1 reverse act)
CC[C@H]1CN2CCc3cc(OC)c(OC)cc3[C@@H]2C[C@@H]1C[C@H]1NCCc2cc(O)c(OC)cc21	NOMO-1 viab 120 (no result: PD-1 reverse act)
CN(C)Cc1c[nH]c2ccccc12	none (no result: PD-1 reverse act)
Cc1ccc(-n2c(CNCc3cccnc3)nc3ccccc3c2=O)cc1	none
CC(C)n1[nH]c(=O)c2c1NC(=O)CSC2c1ccc(Br)cc1 (stereo not given)	none (no result: PD-1 reverse act, NOMO-1 viab)
CCOC(=O)C1(c2ccccc2)CCN(C(=O)c2c(C)oc3ccc(OC)cc23)CC1	U2OS ROS induce 80 (no result: PD-1 reverse act, NOMO-1 viab)
C[C@@]12C[C@@H](c3ccoc3)OC(=O)C1CC[C@]1(C)[C@H]2[C@H]2C=C[C@]1(O)C(=O)O2 (stereo not given in full)	none
CN1CCc2nc3sc(C(=O)C(C)(C)C)c(N)c3cc2C1	NOMO-1 viab 122
Cc1cccc(C)c1NC1=NCCS1	none (no result: PD-1 reverse act, NOMO-1 viab)
Cc1ccnc(NC(c2ccccc2[N+](=O)[O-])c2ccc3ccc(C)nc3c2O)c1 (stereo not given)	NOMO-1 viab 124
O=C(CCCN1CCC2(CC1)C(=O)N(Cc1cccc(F)c1)CN2c1ccccc1)c1ccc(F)cc1	NOMO-1 viab 91 (no result: PD-1 reverse act)
COc1cc2c3c(c1OC)-c1c(ccc(O)c1O)CC3N(C)CC2 (stereo not given)	none
CCNC(=S)N1CCN(CC(=O)Nc2ccc(Cl)cc2C(=O)c2ccccc2)CC1	none
c1ccc(C2N3CCCN2CC3)cc1 (stereo not given)	none (no result: PD-1 reverse act, NOMO-1 viab)
CCC1CN2CCC3(C(=O)Nc4cccc(O)c43)C2CC1/C(=C/OC)C(=O)OC (stereo not given)	none
CC(C)(O)CCC(=O)[C@](C)(O)[C@H]1[C@H](O)C[C@@]2(C)[C@@H]3CC=C4C(C=C(O[C@@H]5O[C@H](CO)[C@@H](O)[C@H](O)[C@H]5O)C(=O)C4(C)C)[C@]3(C)C(=O)C[C@]12C (stereo not given in full)	none
c1ccc(CSc2nnc(-c3ccccc3)o2)cc1	none
CCOc1ccc(C(Nc2ccccc2)P2(=S)OCCCO2)cc1 (stereo not given)	none (no result: PD-1 reverse act, NOMO-1 viab)
CCCCCc1cc(OC)c(CC=C(C)C)c(O)c1C(=O)O	none (no result: PD-1 reverse act, NOMO-1 viab)
Fc1ccc(Sc2c(F)c(F)nc(N3CCNCC3)c2F)cc1	none (no result: PD-1 reverse act, NOMO-1 viab)
CC1OC(n2cnc3c(N)ncnc32)C[C@H]1O (stereo not given in full)	none
COC[C@H]1OC(=O)c2coc3c2[C@@]1(C)C1=C(C3=O)[C@@H]2CCC(=O)[C@@]2(C)C[C@H]1OC(C)=O	NOMO-1 viab 90
COC(=O)C1CC(=O)C[C@H]2[C@]3(C)C[C@@H](c4ccoc4)OC(=O)[C@H]3CC[C@@]12C (stereo not given in full)	none
C=C(C)[C@@H]1[C@H]2OC(=O)[C@@H]1[C@]1(O)C[C@H]3O[C@]34C(=O)O[C@H]2[C@]14C	none (no result: PD-1 reverse act)
Cc1ccc(CN(C)C)c(OC(=O)N(C)C)c1	none (no result: PD-1 reverse act, NOMO-1 viab)
CN(C(=O)Oc1cccc2cccnc12)c1ccccc1	none (no result: PD-1 reverse act, NOMO-1 viab)
CCCCCc1cc(O)c2c(c1)OC(C)(C)[C@@H]1CCC(C(=O)O)=CC21 (stereo not given in full)	none
C[C@@H]1C(=O)O[C@H]2[C@H]1CC[C@@]1(C)C=CC(=O)[C@@]3(C)O[C@@]213	NOMO-1 viab 88
CC1(C)C(C(=O)Nc2ccccc2C#N)C1(C)C	none
CC(CCc1ccc(O)cc1)O[C@@H]1O[C@H](CO[C@H]2OC[C@](O)(CO)[C@H]2O)[C@@H](O)[C@H](O)[C@H]1O (stereo not given in full)	none
COC(=O)C1=CO[C@H](C)[C@@H]2CN3CCC4(C(=O)Nc5ccccc54)C3C[C@H]12 (stereo not given in full)	none (no result: PD-1 reverse act, NOMO-1 viab)
CC1(C)C(=O)C=C[C@@]2(C)C1C[C@@H](O)[C@]1(C)C2CC[C@@]2(C)[C@H](c3ccoc3)OC(=O)[C@H]3O[C@]321 (stereo not given in full)	none (no result: PD-1 reverse act)
Cc1cc(Br)c(NC(=O)C2C(C)(C)C2(C)C)c(Br)c1	NOMO-1 viab 89
CCN(CC)P1(=O)OC(C)(C)CC1(C)O (stereo not given)	none
Oc1cccc2cccnc12	NOMO-1 viab 111 (no result: PD-1 reverse act)
Cc1ccccc1OCCCn1cc(C(=O)C2CC2)c2ccccc21	none (no result: PD-1 reverse act, NOMO-1 viab)
c1cncc(C2N=C(c3cnccn3)NN2)c1 (stereo not given)	none
CN1CCC2=C[C@H](O)[C@H]3OC(=O)c4cc5c(cc4[C@H]3[C@@H]21)OCO5	none (no result: PD-1 reverse act)
CCCC(C)n1[nH]c(=O)c2c1NC(=O)CSC2c1cccc([N+](=O)[O-])c1 (stereo not given)	none (no result: U2OS ROS induce)
CCC1CC2CC3(C(=O)OC)c4[nH]c5ccc(OC)cc5c4CCN(C2=O)C13 (stereo not given)	none
CCOC(=S)SCc1nc2ccccc2c(=O)n1-c1ccccc1	none (no result: PD-1 reverse act, NOMO-1 viab)
Cc1ccc(NC(=O)c2cc(C)n(C(C)(C)C)n2)cc1	none
CCCN1CCc2cccc3c2[C@H]1Cc1ccc(O)c(O)c1-3	NOMO-1 viab 113 (no result: PD-1 reverse act)
COC(=O)C12CC3CC(C(C)O)C1N(CCc1c2[nH]c2ccc(OC)cc12)C3 (stereo not given)	none
